TWEAK Fn14 block – inhibitors of TWEAK-Fn14 signaling, primary screen, luciferase reporter cells, uHTS; TWEAK-stimulated Fn14 reporter cells, luciferase luminescence, 8 h; inhibition, % at 10 µM; hit rate 2% among 360,000; in the data active means inhibition above about 50%
LMP1 NFkB inh – EBV LMP1-driven NF-kappaB luciferase reporter inhibitors, primary screen, cell-based, luminescence, single point; LMP1-induced NF-kappaB luciferase reporter cells; AID 504558, 2011; inhibition, % at 12.5 µM; hit rate 0.69% among 350,000; in the data active means inhibition above about 41%; inconclusive means no clear call, values can overlap the other calls;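 further: 0% = neutral control wells and 100% = reference inhibitor control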
TROY NFkB inh – inhibitors of TROY-driven NF-kB signaling, primary screen, Q293 LMP1-TROYcd cells, NF-kB luciferase, uHTS; Q293 LMP1-TROYcd NF-kB luciferase reporter, 4 h; inhibition, % at 10 µM; hit rate 0.98% among 360,000;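 active means compounds whose plate-normalised and pattern-corrected inhibition of the luciferase reporter signal at the single screening dose is 50% or more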
LGR2 antag – inhibitors of bursicon-induced LGR2 CRE-luciferase signal, primary screen, cell-based, HEK293, CRE-luciferase reporter, bursicon stimulation | bursicon-stimulated, 4 h | hit rate 0.35% among 380,000 | Drosophila bursicon receptor LGR2 (rickets) | inhibition, % at 9.99 µM;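 active means drop in luminescence signal, shown as inhibition above about 50% in the replicate tests, limit read from the data, passing the limit was not always enough; inconclusive means probably only some replicates passing the limit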;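 further: agonist challenge used bursicon conditioned medium at about half maximal strength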
HSF1 activator – HSF-1 activators, primary screen, NIH3T3-HGL cells, MG132 stress, luminescence, single point. NIH3T3-HGL HSF-1 luciferase reporter, 8 h; 100% = twice DMSO control signal. activation, % at 9 µM. hit rate 1.7% among 300,000. AID 504408, 2011;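 active means mean replicate activation of at least 50% with a set share of replicates each reaching 50%; inconclusive means only one of those two conditions met; inactive means mean below 50% and too few replicates reaching it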;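 further: 0% = median of the neutral control wells and 100% = twice that signal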
HSF1 inhib – HSF1 inhibitors in luciferase reporter cells, primary screen, cell-based, NIH3T3, luminescence. AID 2098, 2009. hit rate 0.77% among 300,000. NIH3T3-HGL HSE-luciferase, MG132-induced, luminescence 8 h; stronger effect = lower value. activity change, negative = inhibition, % at 7.5 µM (by protocol);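 active means more than half of replicate wells show activity change below -50%, luminescence cut by over half; inconclusive means some wells, but at most half, below -50%; inactive means no replicate well below -50%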;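 further: luciferase reports HSF-1 transcriptional activity via heat shock element; 0% = median of DMSO wells and -100% = zero luminescence signal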
* marks the source's active call; other numbers are inactive results; ? = inconclusive; · = not tested or not shown. Most compounds without a hit are left out; they make up all but 3.6% or so of the library.

SMILES	TWEAK Fn14 block	LMP1 NFkB inh	TROY NFkB inh	LGR2 antag	HSF1 activator	HSF1 inhib
COCC(=O)N1[C@@H]2c3cccc(=O)n3C[C@@H]2[C@@H](CO)[C@@H]1C(=O)NCc1ccccc1Cl	·	·	·	7.2	·	·
Cc1cc(O)c(Sc2ncn[nH]2)cc1NS(=O)(=O)c1ccc(Cl)cc1	-2.6	5.7	-17.4	-8.8	·	·
Cc1cc(=O)oc2cc(OCC(=O)c3ccccc3)ccc12	-17.3	7.8	-7.1	0.9	-16.9	2.4
CC1(Cc2cccc(F)c2)C(=O)Nc2ccc(-c3cccnc3)cc21 (configuration not stated)	78.8*	·	40.6	19.2	·	·
CN1C(=O)c2cc(NC(=O)C3CCCC3)ccc2OC[C@H]2O[C@H](CC(=O)O)CC[C@H]21	·	·	·	-1.4	·	·
COC(=O)c1nnn(CC(=O)NC(=O)Nc2ccc(F)cc2)c1C(=O)OC	18.5	2.5	6.1	9.1	54.7*	5.5
C[C@@H]1CCCCO[C@H](CN(C)S(=O)(=O)c2cn(C)cn2)[C@@H](C)CN([C@H](C)CO)C(=O)c2cc(NC(=O)Nc3ccc4c(c3)OCO4)ccc2O1	·	·	·	-21.8	·	·
CO[C@H]1CN(C)C(=O)c2ccc(NC(=O)Nc3cccc(F)c3)cc2OC[C@H](C)N(C)C[C@@H]1C	·	·	·	10.3	·	·
CCCNC(=O)N1CC2(CCN(C(=O)C3CCC3)CC2)c2c([nH]c3cc(OC)ccc23)[C@H]1CO	·	·	·	7.6	·	·
CCOCCCNC(=S)Nc1ccc2nc(N3CCOCC3)cc(C)c2c1	18.2	-0.6	-22.0	-8.9	125.4*	76.2
Nc1nnc(SCc2ccc([N+](=O)[O-])cc2)s1	-7.2	-6.0	8.3	14.7	17.4	6.2
Cn1c(=NC(=O)C2CC2)sc2cccc(F)c21	-6.9	59.8*	-61.6	-47.0	-10.0	3.9
CSc1ncc(Cl)c(C(=O)Nc2ccc(S(=O)(=O)Nc3nccc(C)n3)cc2)n1	6.1	3.8	-8.3	-6.5	7.3	-1.8
COc1ccccc1NC(=O)c1cnc(SCC(=O)NCC2CCCO2)n(C)c1=O (configuration not stated)	9.6	-15.5	-40.7	3.7	170.9*	163.9
C=C[C@]1(C)C=C2C(=O)[C@@]3(O)OC(=O)[C@@]4(CCCC(C)(C)[C@H]34)[C@@]2(O)CC1	104.1*	·	27.3	12.9	·	·
Cc1ccc(NC(=S)NCC23C=CC(O2)C2C(=O)N(c4ccc(C)cc4)C(=O)C23)cc1 (configuration not stated)	9.0	3.4	-8.8	·	-4.7	-5.5
COc1ccc(-c2nc3ccccn3c2NCc2ccc3c(c2)OCO3)cc1	-7.3	-13.6	-53.3	·	-2.0	3.1
C[C@@H]1CN([C@@H](C)CO)C(=O)c2cc(NS(=O)(=O)c3cccs3)ccc2O[C@H]1CN(C)S(=O)(=O)c1ccc(F)cc1	·	·	·	-14.6	·	·
COc1ccc(OC)c(Nc2ncnc3ccc(Br)cc23)c1	36.1	2.4	17.8	28.4	-37.1	-31.3
c1cc(CN2[C@@H]3CNC[C@H]2C3c2ccc(-c3ccncc3)cc2)cc(-c2ccncc2)c1 (some centres not stated)	·	·	·	-3.4	·	·
Cc1ccccc1NC(=O)N1CCCC(c2nc(-c3ccc(F)cc3)no2)C1 (configuration not stated)	-4.4	0.3	2.1	·	-5.6	-9.9
O=C(CN(c1ccccc1F)S(=O)(=O)c1ccccc1)Nc1ccc2c(c1)OCCO2	74.7*	11.9	44.6	-6.5	-48.5	-42.4
CCCCC(=O)NC(c1ccc(N(CC)CC)cc1)c1ccc2cccnc2c1O (configuration not stated)	11.2	81.9*	33.0	·	-50.4	-47.3
C=C(C(=O)c1ccccc1)C(CC(=O)c1ccccc1)c1ccccc1 (configuration not stated)	71.4*	68.9*	11.1	?	144.3*	85.6
C[C@@H]1CN([C@@H](C)CO)C(=O)c2cc(NC(=O)CCCN(C)C)ccc2O[C@@H]1CN(C)S(=O)(=O)c1ccc(F)cc1	·	·	·	11.2	·	·
SMILES	TWEAK Fn14 block	LMP1 NFkB inh	TROY NFkB inh	LGR2 antag	HSF1 activator	HSF1 inhib
CC(Nc1cccc2ccccc12)C(=O)N/N=C/c1ccccn1 (configuration not stated)	54.9*	4.1	-4.7	·	-3.9	0.8
O=S(=O)(c1ccc(Cl)cc1)N1CCC(c2nc3ccccc3[nH]2)CC1	-25.1	12.0	0.0	-5.9	73.4*	32.9
Oc1c(Cl)cc(Cl)cc1C=Nc1cc(C(F)(F)F)ccc1N1CCc2ccccc2C1	20.6	-51.1	32.6	-80.0	69.9*	36.8
COc1ccc2c(COC(=O)CCS(=O)(=O)c3ccccc3)cc(=O)oc2c1	5.7	-5.3	3.6	·	-22.0	2.0
Cc1cc(/C=C2\SC(=S)N(C)C2=O)c(C)n1-c1ccc(O)cc1	104.0*	47.5*	81.7*	64.2*	-50.7	-51.8*
COc1ccc(NS(=O)(=O)c2cccc(NC(=O)c3ccc(S(=O)(=O)N4CCCCCC4)cc3)c2)cc1	70.2*	-13.6	44.5	·	-10.2	7.4
O=C(CN1CCOCC1)N1CCCCN2[C@H](CO)[C@H](c3ccc(C#Cc4ccccc4)cc3)[C@H]2C1	·	·	·	-21.5	·	·
Cc1ccccc1NC(=O)N1CCCC(c2nc(-c3ccc(C(C)C)cc3)no2)C1 (configuration not stated)	55.4*	-16.0	74.0*	·	-50.2	-43.6
Cc1cc(NC(=O)C2CC(=O)N(c3ccccc3C)C2)no1 (configuration not stated)	82.8*	-3.5	-6.9	-5.4	15.4	-2.3
c1ccc(Nc2nc(NCc3ccco3)c3ccccc3n2)cc1	51.9*	-13.8	-6.3	6.5	25.5	1.3
CC(C)CNC(=O)c1ccccc1NC(=O)CN(c1ccc2c(c1)OCCO2)S(C)(=O)=O	89.7*	14.5	21.3	-3.1	7.5	9.0
CC(C)c1ccc(-c2nc3ccccc3s2)cc1	106.8*	69.6*	95.6*	100.1*	-92.5	-90.7*
O=C(CNC(=O)c1ccccc1)NCC(=O)OCC(=O)c1ccc(F)cc1	7.0	-9.7	3.4	5.9	3.0	-1.6
COc1cc(/C=C/C(=O)c2ccc(NS(=O)(=O)c3ccc(C)cc3)cc2)ccc1OC(F)F	28.7	-3.2	-1.9	-8.3	-9.6	-4.9
O=C(c1ccco1)c1coc2c1cc(O)c1ccccc12	-2.3	3.3	48.2	·	67.9*	36.1
Cc1ccc2[nH]c(C)c(/C=N/Nc3nc4ccccc4s3)c2c1	60.2*	-81.7	38.7	·	24.9	10.0
CCOC(=O)N1CCC(N2C(=O)c3ccccc3C2Nc2cc(C)cc(C)c2)CC1 (configuration not stated)	3.9	0.4	-6.3	10.6	28.6	3.7
COc1ccccc1C(=O)NC(=O)CSc1nnc(N)s1	3.5	41.6*	9.4	-10.2	·	·
Cc1ccc(S(=O)(=O)N2CCN(CCNC(=O)C(=O)NCc3ccccc3)CC2)cc1	2.7	-0.6	-12.2	17.0	-90.5	-87.1*

High-throughput results from PubChem.
